AmpC det inh = inhibitors of E. coli AmpC beta-lactamase with detergent; P00811; purified AmpC, nitrocefin hydrolysis with detergent; Potency, µM (top dose mostly 28.7 µM), inactives show top-dose activity change, negative = inhibition; 71,000 tested, 0.09% active; active means well fitted curve in the direction sought with a large enough effect; inconclusive means small, poorly fitted or top-dose-only effect; further: on the % scale 0 is the no-effect control and ±100 the full control effect
Target sequence (P00811 whole entry, looked up): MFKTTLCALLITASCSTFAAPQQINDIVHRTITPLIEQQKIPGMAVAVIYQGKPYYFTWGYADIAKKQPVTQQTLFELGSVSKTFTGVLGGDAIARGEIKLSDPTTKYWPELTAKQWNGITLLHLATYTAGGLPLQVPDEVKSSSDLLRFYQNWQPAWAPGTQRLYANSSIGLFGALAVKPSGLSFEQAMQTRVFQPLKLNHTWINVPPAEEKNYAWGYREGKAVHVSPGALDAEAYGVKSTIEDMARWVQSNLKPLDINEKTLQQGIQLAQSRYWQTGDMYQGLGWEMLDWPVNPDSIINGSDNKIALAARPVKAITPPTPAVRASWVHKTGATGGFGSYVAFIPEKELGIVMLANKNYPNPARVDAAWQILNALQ
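E. coli AmpC (5.3 nM) in 20 mM phosphate pH 7.0 with 0.01% Triton X-100, preincubated 15 min RT with compound; nitrocefin (2 uL of 800 uM stock) hydrolysis followed by 480 nm absorbance every 20 s over 4 min.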
AmpC nodet inh = blocks E. coli AmpC beta-lactamase in absence of detergent; P00811; AmpC nitrocefin hydrolysis, absorbance 480 nm, no detergent; Potency, µM (highest dose often 28.7 µM), inactives show at the top dose activity change, negative = inhibition; 71,000 tested, 1.8% active; AID 585; further: % of control where 0% means no effect
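Enzyme, pH 7.0 phosphate. Compound titrations were pre-incubated with AmpC for 15 min at room temperature before nitrocefin (stock 800 uM) addition; product formation was recorded at 480 nm every 20 s for 4 min.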
Anthrax LT inh = inhibitors of anthrax lethal toxin internalization; 70,000 tested, 0.67% active; Cells, anthrax lethal toxin internalization, FRET ratio (460/530); AID 912; Potency, µM (highest dose often 40 µM), for the others: at the top dose activity change, negative = inhibition, actives largely listed as inhibitors; further: on the % scale 0 is the no-effect control and ±100 the full control effect; nearly all actives have a fitted effect of over 50% in size
SmPrx2 inh = blocks S. mansoni peroxiredoxin 2 enzymatic activity; 65,000 tested, 0.07% active; Potency, µM; S. mansoni Prx2 activity coupled to TGR/GSH (TGR is thioredoxin glutathione reductase), NADPH fluorescence loss, qHTS
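Activity is read as the drop in NADPH fluorescence (365/450 nm), recorded every 30 sec for 8 min after H2O2 addition. Prx2 is coupled to TGR-driven NADPH oxidation through glutathione, in phosphate buffer pH 7.4.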
Active calls of the source: *; i = inactive; ? = inconclusive; / = no result given; ! = not active in a repeat; [ ] = dose if it differs, or a comment. Compounds with a hit are over-represented: about 2.4% of the library has one in this group of screens. Unless noted, the call rests on the fitted dose curve. Potency means the concentration at half of the fitted maximal effect.

SMILES	AmpC det inh	AmpC nodet inh	Anthrax LT inh	SmPrx2 inh
CCOC(=O)c1c(C)n(CCOC)c2ccc(O)cc12	-2.0%	-10.0%	-0.7%	>57
CC(N)CN (configuration not stated)	11.8%	3.6%	-0.1%	/
COc1ccc2nc(NC(=O)C3CCN(S(=O)(=O)c4cccc5nsnc45)CC3)sc2c1	0.5%	7.3%	12.6µM*	>57
COC(=O)NC(/C(C(=O)OC)=C(\C)NCc1ccccc1)c1ccc2ccccc2c1 (configuration not stated)	/	/	-21.0%[8 µM]	/
COc1ccc(N(C)C(=O)c2ccc3snnc3c2)cc1	11.1%	3.98µM*[single pt active]	-4.1%	>57
Cn1c(=O)oc2cc(S(=O)(=O)N3CCCC(C(=O)N4CCn5c4nc4ccccc45)C3)ccc21 (configuration not stated)	12.0%	3.98µM*[single pt active]	-1.5%	>57
CCN1CCN(Cc2ccc(NC(=O)Nc3ccc(OC)cc3)cc2)CC1	12.6%	3.98µM*[single pt active]	-10.9%	>57
C=CC(=O)OCCCC	11.0%	8.6%	-2.3%	/
N#CSCSC#N	5.8%	-10.2%	?	/
N#CC1=C(N)SC(N)=C(C#N)C1c1cccc(Oc2ccccc2)c1	3.9%	7.94µM*	?	/
ClC(Cl)C(Cl)Cl	8.7%	-6.0%	-12.1%	/
C[C@@]12C(=O)OC(=O)[C@@]1(C)[C@H]1CC[C@@H]2O1	14.0%	2.4%	?	>57
CCCSCCCNC(=O)CC1Oc2ccccc2NC1=O (configuration not stated)	12.0%	3.98µM*[single pt active]	-0.8%	>57
O=C(Cc1ccccc1)Nc1nc(-c2cccs2)cs1	-2.3%	?	?	>57
O=C(NCCc1ccccc1)C1CCCN(S(=O)(=O)c2cnc[nH]2)C1 (configuration not stated)	4.1%	3.8%	-3.3%	>57
[N-]=[N+]=Nc1ccc(C(=O)CSC[C@@H](NC(=O)CC[C@@H](N)C(=O)O)C(=O)NCC(=O)O)cc1	-4.7%	5.6%	-6.8%	>57
CCOC(=O)N1CCC(Nc2c(NCCCN(C)Cc3ccccc3)c(=O)c2=O)CC1	14.7%	3.98µM*[single pt active]	6.0%	>57
O=C1[C@@H]2C=CC=CC2=NC(=S)N1CCN1CCC(=C(c2ccc(F)cc2)c2ccc(F)cc2)CC1	-4.3%	6.31µM*	15.5%	>57
O=C(Nc1ccc(S(=O)(=O)N2CCCCCC2)cc1)c1ccc(Br)o1	8.4%	-11.4%	1.58µM*	>57
O=C(Nc1ccc(S(=O)(=O)N2CCc3ccccc32)cc1)c1ccc2c(c1)OCO2	2.1%	12.6µM*	?	>57
O=C(O)c1ccccc1Nc1cccc(OCc2ccc3ccccc3n2)c1	-1.8%	15.8µM*![single pt active]	15.8µM*!	>57
COc1ccc(C(=O)CSc2nnc(-c3cc4ccccc4cc3O)n2Cc2ccco2)cc1	15.1%	10µM*	?	>57
O=C(Nc1nccs1)C1(S(=O)(=O)c2ccc(Cl)cc2)CC1	-3.2%	4.3%	8.3%	>57
O=C(CCc1nc2ccccc2[nH]1)NC1CCCCC1	4.0%	3.98µM*[single pt active]	-15.3%	>57
COc1ccc(C(O)C(CN2CCOCC2)c2ccccc2)cc1F (configuration not stated)	4.9%	3.9%	2.0%	>57
SMILES	AmpC det inh	AmpC nodet inh	Anthrax LT inh	SmPrx2 inh
COc1ccc([C@@H]2CC(=O)c3c(O)cc(O[C@@H]4O[C@@H](CO[C@@H]5O[C@@H](C)[C@@H](O)[C@@H](O)[C@H]5O)[C@@H](O)[C@@H](O)[C@H]4O)cc3O2)cc1O	1.1%	6.6%	?	>57
C=CCn1c(COc2ccccc2)nnc1SCc1ccc(C#N)cc1	8.8%	36.1%	/	>57
O=c1c(O)c(-c2ccc(O)c(O)c2)oc2ccccc12	-2.5%	-18.9%	?	>57
Cc1cccc(NC(=O)C2CCN(S(=O)(=O)c3cccc4nsnc34)CC2)n1	-0.3%	8.1%	19.4%	>57
O=C(NC1CCCC1)C1CCCN(S(=O)(=O)c2cccc3cccnc23)C1 (configuration not stated)	13.8%	3.16µM*[single pt active]	-14.2%	>57
NS(=O)(=O)c1ccc(CCNC(=O)C2CCCN(S(=O)(=O)c3cccnc3)C2)cc1 (configuration not stated)	12.6%	3.98µM*[single pt active]	-9.9%	>57
C=CC(=O)OCCCCCCOC(=O)C=C	9.5%	10.6%	27.5%	/
CN1CCCC[C@@H]1CCN1c2ccccc2Sc2ccc(S(C)=O)cc21 (some centres not stated)	-1.6%[5.75 µM]	-1.8%[5.75 µM]	-1.3%[8 µM]	>57
CCN(C(=O)c1cnc(N2CCN(c3ncccn3)CC2)c2ccccc12)c1cccc(Cl)c1	-3.6%	95.0%	15.8µM*	>57
O=c1[nH]c2ccccc2n1CCCSCCCn1c(=O)[nH]c2ccccc21	-2.6%	27.4%	?	>57
CCCCN(CC)CCNS(=O)(=O)c1cccc2cccnc12	27.6%	4.4%	-26.4%	>57
C=C1CC[C@@H](O)C/C1=C/C=C1\CCC[C@]2(C)[C@@H]1CC[C@H]2[C@@H](C)CCCC(C)C	-2.9%	33.5%	?	>57
N#Cc1sc2nc(-c3ccccc3)cc(-c3ccco3)c2c1N	-0.6%	6.31µM*	?	>57
CCOC(=O)CSc1nn(C)c(=S)s1	12.8%	3.98µM*[single pt active]	-11.5%	>57
COc1cccc(C2CC(=O)N3CN(c4ccccc4F)CSC3=C2C#N)c1 (configuration not stated)	8.1%	3.98µM*[single pt active]	?	>57
O=c1[nH]c(SCc2c(Cl)c(Cl)c(Cl)c(Cl)c2Cl)nc(=S)[nH]1	-5.0%[5.75 µM]	-8.1%[5.75 µM]	0.0%[8 µM]	>57
CN(C)CCN(Cc1ccccc1)S(=O)(=O)c1cccc2cccnc12	14.9%	14.9%	-3.8%	>57
CCn1ncc(C2=NOC(C(=O)Nc3c(C)n(C)n(-c4ccccc4)c3=O)C2)c1C (configuration not stated)	8.5%	3.98µM*[single pt active]	-2.7%	>57
CC(C)(C)OC(=O)NCCc1nnc(S(=O)(=O)Cc2ccc(Cl)cc2Cl)o1	0.0158µM*	0.0398µM*	?	>57
O=C(NC1CCCCC1)N1CCC(n2c(=O)[nH]c3ccccc32)CC1	17.8%	3.16µM*[single pt active]	-14.1%	>57
C=CC(=O)OCCOCCOC(=O)C=C	11.5%	0.3%	?	/
O=C(O)C/C(=C\c1ccccc1)C(=O)O	-1.1%[5.75 µM]	5.0%[5.75 µM]	4.7%[8 µM]	>57
Cc1cc(C)nc(SCC(=O)Nc2ccc(S(=O)(=O)Nc3onc(C)c3C)cc2)n1	5.1%	7.4%	-4.5%	>57
C=C1C/C(=C\C)C(=O)O[C@@H]2CCN3CC=C(COC(=O)[C@]1(C)O)[C@H]23	-3.0%	-5.0%	/	>57
C[C@@]12CC[C@H](O)C[C@@H]1CC[C@H]1[C@H]2C[C@@H](O)[C@]2(C)[C@@H](C3=CC(=O)OC3)CC[C@@]12O	7.4%	-10.2%	?	>11.4

High-throughput results as filed in PubChem.
